Pf growth 48h – inhibits P. falciparum growth in the first generation, 48 h; P. falciparum luciferase growth in erythrocytes, 48 h; Potency, µM (doses to about 28.7 µM), for the others: top-dose activity change, negative = inhibition, most hits filed as inhibitors; actives 5.9% (n = 310,000); further: potency means the concentration at half of the fitted maximal effect; on the % scale 0 is the no-effect control and ±100 the full control effect
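Compounds are pin-transferred into medium, infected erythrocytes (2% hematocrit, 0.1% parasitemia final) are added, and plates sit one parasite generation at 37 C in 5% CO2. Detection reagent is then added and luminescence measured.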
Shiga inhibitor – Shiga toxin inhibition; Vero cells, Shiga toxin protein synthesis inhibition reporter; inhibition, % at 38.7 µM; actives 9.2% (n = 290,000); in the data active means inhibition mostly above about 28%, no sharp cut-off; inactive means mostly below about 43%; further: 0% is about no effect
Pf growth 96h – P. falciparum growth inhibition at 96 hours; Potency, µM (doses to about 28.7 µM), inactives show at the top dose activity change, negative = inhibition, hits mostly inhibitors; P. falciparum luciferase reporter growth, 96 h; actives 6.9% (n = 320,000); AID 504834; further: potency means the concentration at half of the fitted maximal effect; on the % scale 0 is the no-effect control and ±100 the full control effect
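Luminescence readout: decreased luciferase signal marks inhibited growth of reporter-expressing P. falciparum in infected red cells (2% hematocrit, 0.05% parasitemia final), exposed to compound two generations (96 h, 37 C, 5% CO2).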
HCV inhibitor – HCV inhibition | Huh7.5.1 HCVcc-Cre infection, luciferase reporter, 44 h | actives 3.4% (n = 340,000) | AID 651820 | Potency, µM (series often up to 41.8 µM), for inactives: top-dose activity change, negative = inhibition, usual class: inhibitors; further: potency means the concentration at half of the fitted maximal effect; on the % scale 0 is the no-effect control and ±100 the full control effect
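Seed cells (1,000/well) for 4 h; treat with compound and infect with HCVcc-Cre, moi about 0.5. Incubate 44 h, then detect luciferase activity.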
HCMV antiviral – blocks human cytomegalovirus replication | HFF cells, HCMV-luciferase reporter, 72 h; active compounds read low | activity change, negative = inhibition, % at 57.5 µM | actives 4.5% (n = 410,000); in the data active means activity change below about -60%; inconclusive means no clear call, values can overlap the other calls; inactive means above about -39%; further: on the % scale 0 is the no-effect control and ±100 the full control effect
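Two-dose cell screen: HFF monolayers treated with compounds and infected with luciferase-expressing HCMV at 1 PFU/cell, 72 h at 37C, then lysed for luciferase measurement.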
Cycloheximide cs – affects cycloheximide protein synthesis inhibition readout, counter-screen; cell reporter, cycloheximide protein synthesis inhibition counterscreen; max response, %; actives 12% (n = 300,000); in the data active means max response mostly above about 13%, no sharp cut-off; inactive means mostly below about 14%; further: read at 38.3 µM for the half of the compounds with a filed dose; 0% is about no effect
* marks the source's active call; other numbers are inactive results; [ ] = another dose, or the depositor's remark. Shown are actives, neighbours in structure and some others; about 21% of the full set was active somewhere. Unless noted, the call rests on the fitted dose curve; in most records, active means well fitted inhibition curve with a large enough effect; inconclusive means small, poorly fitted or top-dose-only effect, or another doubt; inactive means no such curve, though single readings can be large or run the other way.

Results for O=[N+]([O-])c1cc2c(cc1/C=N\NS(=O)(=O)c1ccccc1)OCO2 ?
Pf growth 48h: 5%; Shiga inhibitor: -8; Pf growth 96h: 10%; HCV inhibitor: 8%; HCMV antiviral: -84*; Cycloheximide cs: -1

What do the screens show for `CCOC(=O)c1cnn(-c2cccc(Cl)c2)c1C1CCN(C(=O)OC(C)(C)C)CC1`?
HCMV antiviral: 1

What do the screens show for `Cc1cc2oc(=O)cc(CN3CCCCC3)c2cc1C`?
Pf growth 48h: 17%; Shiga inhibitor: 21; Pf growth 96h: 4%; HCV inhibitor: 6%; HCMV antiviral: 14; Cycloheximide cs: 6

Results for Cc1ccc(N2C(=O)CC(SCC(=O)Nc3ccc(S(N)(=O)=O)cc3)C2=O)cc1 (stereo not drawn) ?
Pf growth 48h: 148%; Shiga inhibitor: 154*; Pf growth 96h: 298%; HCV inhibitor: -2%; HCMV antiviral: -28; Cycloheximide cs: 64*

Results for CCOc1ccc(CCNC(=O)c2cn(CC)c3ccc(S(=O)(=O)N4CCc5ccccc5C4)cc3c2=O)cc1OCC ?
HCMV antiviral: -5

How did COc1ccc(C(=O)COC(=O)c2cnc(C)cn2)c(OC)c1 do in these assays?
Pf growth 48h: 20%; Pf growth 96h: 0%; HCV inhibitor: -19%; HCMV antiviral: 3

Results for COc1ccc(OCCN2CCN(C(=O)c3ccc(OC)c(OC)c3)CC2)cc1 ?
Pf growth 48h: 13%; Shiga inhibitor: -5; Pf growth 96h: 9%; HCV inhibitor: 8.9µM*; HCMV antiviral: -14; Cycloheximide cs: -4

How did CCN(C(=O)CN1CC=C(c2ccccc2)CC1)c1c(N)n(Cc2ccccc2)c(=O)[nH]c1=O do in these assays?
Pf growth 48h: -13%; Shiga inhibitor: -15; Pf growth 96h: inconclusive; HCV inhibitor: -8%; HCMV antiviral: -62*; Cycloheximide cs: 2

How did CN(c1ccc(OC(=O)c2ccc(-n3cncn3)c([N+](=O)[O-])c2)cc1)S(=O)(=O)c1ccccc1 do in these assays?
Pf growth 48h: -7%; Pf growth 96h: -8%; HCV inhibitor: -13%; HCMV antiviral: 45

Results for CCc1ccccc1NC(=O)c1cc(S(=O)(=O)N(C)C)ccc1N1CCCC1 ?
Pf growth 48h: inconclusive; Shiga inhibitor: -27; Pf growth 96h: inconclusive; HCV inhibitor: 0%; HCMV antiviral: -8; Cycloheximide cs: -2

How did O=C(Nc1cccc(-c2nc3ccccc3[nH]2)c1)c1cccc(NC(=O)c2ccco2)c1 do in these assays?
Pf growth 48h: inconclusive; Shiga inhibitor: -19; HCV inhibitor: 3.5µM*; HCMV antiviral: -102*; Cycloheximide cs: -7

How did CC(=O)NC1C(=O)N=C(SCC(=O)Nc2cccc(Cl)c2)NC1=O (stereo not drawn) do in these assays?
Pf growth 48h: 17%; Shiga inhibitor: 11; Pf growth 96h: inconclusive; HCV inhibitor: 8%; HCMV antiviral: 59; Cycloheximide cs: 2

Results for COc1cccc(-c2cc(C(=O)NCCCN3CCOCC3)no2)c1 ?
Pf growth 48h: 6%; Shiga inhibitor: 4; Pf growth 96h: 95%; HCV inhibitor: inconclusive; HCMV antiviral: 35; Cycloheximide cs: -2

What do the screens show for `CCOc1cc(CNC2CCCC2)cc(Cl)c1OCc1ccc(F)cc1`?
Pf growth 48h: 0%; Shiga inhibitor: -23; HCV inhibitor: 4µM*; HCMV antiviral: -16; Cycloheximide cs: -6

How did COc1cc(NC(=O)COC(=O)C2CC(O)CN2S(=O)(=O)c2ccc(Cl)cc2)c(C)cc1[N+](=O)[O-] (stereo not drawn) do in these assays?
HCV inhibitor: 0%; HCMV antiviral: inconclusive

How did Cc1cc(C)n(CC(=O)N2c3ccccc3Sc3ccc(C(F)(F)F)cc32)n1 do in these assays?
Pf growth 48h: 10µM*; Shiga inhibitor: -20; Pf growth 96h: inconclusive; HCV inhibitor: inconclusive; HCMV antiviral: -6; Cycloheximide cs: -5

How did CC(C)(C)c1ccc(C(=O)Nc2ccc(C=C(C#N)C#N)cc2)cc1 do in these assays?
Pf growth 48h: 135%; Shiga inhibitor: 154*; Pf growth 96h: 165%; HCV inhibitor: inconclusive; HCMV antiviral: 8; Cycloheximide cs: 72*

How did O=C(CC1C(=O)NCCN1Cc1ccccc1C(F)(F)F)NC1CCCCCC1 (stereo not drawn) do in these assays?
Pf growth 48h: -2%; Shiga inhibitor: -14; Pf growth 96h: inconclusive; HCV inhibitor: inconclusive; HCMV antiviral: -23; Cycloheximide cs: -3
